CYP2C9 inh = inhibitors of human CYP2C9; P11712; CYP2C9 Supersomes, luciferin-H conversion, luminescence; inhibition, % at 5 µM; hit rate 20% among 96,000; AID 777;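 active = blocking of liver enzyme CYP2C9 beyond about 50% at 5 µM, limit read from the data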
Target sequence (P11712 whole entry, looked up): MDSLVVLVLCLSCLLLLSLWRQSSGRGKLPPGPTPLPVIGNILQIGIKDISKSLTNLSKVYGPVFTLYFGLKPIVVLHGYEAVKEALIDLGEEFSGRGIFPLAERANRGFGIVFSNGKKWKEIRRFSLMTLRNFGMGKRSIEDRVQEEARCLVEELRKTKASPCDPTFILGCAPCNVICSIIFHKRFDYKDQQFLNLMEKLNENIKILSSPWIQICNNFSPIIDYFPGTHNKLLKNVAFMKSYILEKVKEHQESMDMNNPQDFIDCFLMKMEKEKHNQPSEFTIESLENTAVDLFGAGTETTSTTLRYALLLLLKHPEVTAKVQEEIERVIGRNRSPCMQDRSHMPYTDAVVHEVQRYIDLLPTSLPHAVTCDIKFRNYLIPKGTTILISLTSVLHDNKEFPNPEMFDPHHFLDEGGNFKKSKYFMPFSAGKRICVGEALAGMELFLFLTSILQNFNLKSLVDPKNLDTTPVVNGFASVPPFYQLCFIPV
CYP2C9 activ = activators of human CYP2C9 | P11712 | recombinant CYP2C9, luciferin-H conversion, luminescence; hits give high values; factor 1 = untreated enzyme, 0 = blocked | activation factor at 5 µM | hit rate 1.4% among 96,000;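 active = activation factor of 2 or more for CYP2C9 at a 5 µM dose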
PostGolgi yeast = growth inhibition of a yeast mutant, post-Golgi transport screen. post-Golgi transport phenotypic cell assay. inhibition, % at 10 µM. hit rate 0.9% among 98,000. AID 739;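 note: yeast cells grown in 1536-well plates; yeast grown about 18 h at 30C before absorbance read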
CYP2C19 inhib = human CYP2C19 inhibition. CYP2C19 Supersomes, luciferin-H EGE luminescence, 30 min. inhibition, % at 5 µM. hit rate 21% among 96,000. AID 778;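 active = CYP2C19 inhibition above a set limit at 5 µM in the primary screen, cut at about 50% in these data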
PostGolgi ctrl = growth of the yeast control strain, post-Golgi counter-screen; efflux-deficient yeast background strain, growth absorbance A615, 16 h; inhibition, % at 10 µM; hit rate 5% among 98,000
CYP2C19 act = cytochrome P450 2C19 (human) activation. AID 1025. 96,000 tested, under 10 active. activation factor at 5 µM. recombinant CYP2C19, luciferin-H EGE luminescence; hits give high values; 0 = fully inhibited enzyme, 1 = untreated enzyme. P33261;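 active = activation factor of at least 2 at 5 µM in the primary screen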
Numbers stand for hits; 0 = inactive; - = not tested or not shown. Only some compounds are listed: those with a hit (about 32% of all), similar ones and a draw of the others. Cut-off read from the data, not from the text of the source, unless noted: active = inhibition above about 30%; inactive = the rest.

SMILES | CYP2C9 inh | CYP2C9 activ | PostGolgi yeast | CYP2C19 inhib | PostGolgi ctrl | CYP2C19 act
Cc1cc(C)nc(NC(=O)CSc2nc3cc(Cl)ccc3s2)n1 | 0 | 2.7 | 0 | 0 | 36 | 0
CCOC(=O)C1CN(S(=O)(=O)c2cccc(C(F)(F)F)c2)c2cc(CC(=O)OC)ccc2O1 (stereo not drawn) | 60 | 0 | 0 | 79 | 0 | 0
CCC(CC)C(=O)NC12CC3CC(CC(C3)C1)C2 | 0 | 0 | 0 | 0 | 0 | 0
COc1cc(OC)c(C(=O)Nc2ccc(S(=O)(=O)Nc3ncccn3)cc2)cc1OC | 0 | 0 | 0 | 0 | 0 | 0
COc1ccnc(NCc2cccc(C(F)(F)F)c2)c1C#N | 0 | 0 | 0 | 54 | 0 | 0
CC1(C)CC(=O)c2sc(NC(=O)c3ccc4ncsc4c3)nc2C1 | 0 | 0 | 0 | 0 | 0 | 0
COc1ccc(NC(=O)C2CCCN2S(=O)(=O)c2ccc(C)cc2)cc1 (stereo not drawn) | 75 | 0 | 0 | 74 | 0 | 0
CCSc1ccc2nnc(-c3ccc(F)cc3)n2n1 | 0 | 0 | 0 | 0 | 0 | 0
CCCCOc1ccc(C(=O)N2CC(C)OC(C)C2)cc1 (stereo not drawn) | 0 | 0 | 0 | 0 | 0 | 0
Cc1cc(C)c(NC2=NS(=O)(=O)c3ccccc32)c(C)c1 | 0 | 0 | 0 | 0 | 0 | 0
Cc1ccc([N+](=O)[O-])cc1NC(=O)c1ccc(-c2ccccc2)cc1 | 0 | 2.2 | 0 | 0 | 0 | 0
O=C(CN1C(=O)COc2ccccc21)NCCC1=CCCCC1 | 0 | 0 | 0 | 80.7 | 0 | 0
CCOC(=O)c1cccc(NC(=O)CSc2nc3ccccc3c(=O)n2CCOC)c1 | 64 | 0 | 0 | 0 | 0 | 0
Cc1nn(-c2ccccc2)c2sc(C(=O)N3CCOCC3)cc12 | - | - | 0 | - | 0 | -
COC(=O)CSc1nc2ncc(Cl)cc2[nH]1 | 0 | 0 | 0 | 0 | 0 | 0
O=C(Nc1ccccc1)NC1(C(=O)N2CCN(C(=O)c3ccco3)CC2)CCCCC1 | 0 | 0 | 0 | 0 | 0 | 0
CCOc1ccccc1CN(CCc1ccc2c(c1)OCO2)Cc1ccccn1 | 57.8 | 0 | 0 | 98.2 | 0 | 0
COc1ccccc1CNc1ncnc2c1nnn2Cc1ccccc1 | 0 | 0 | 0 | 54.7 | 0 | 0
c1ccc2c(c1)OCC(c1csc3ncnc(N4CCCC4)c13)O2 (stereo not drawn) | 93.9 | 0 | 0 | 99.3 | 0 | 0
COc1ccccc1C1C=C(c2ccc(C)cc2)Nc2nnnn21 (stereo not drawn) | 71 | 0 | 0 | 85 | 0 | 0
Cc1ccccc1SCc1noc(C(=O)NCC2CCCO2)c1C(=O)O (stereo not drawn) | 0 | 0 | 0 | 0 | 0 | 0
CN(C)/C=C1\C(=O)N(c2ccc([N+](=O)[O-])cc2)N=C1c1ccccc1 | 0 | 0 | 0 | 0 | 0 | 0
CCOC(=O)Cc1c(C)nc(-c2ccccc2)[nH]c1=O | 0 | 0 | 0 | 0 | 0 | 0
CCC(=O)N1CCCc2cc(S(=O)(=O)N3CCN(c4ccccc4F)CC3)ccc21 | 100 | 0 | 0 | 96 | 0 | 0
Clc1ccc(OCc2nc(-c3ccccn3)n[nH]2)cc1 | 51 | 0 | 0 | 65 | 0 | 0
SMILES | CYP2C9 inh | CYP2C9 activ | PostGolgi yeast | CYP2C19 inhib | PostGolgi ctrl | CYP2C19 act
COc1ccc(/C(C#N)=C/c2c(-c3ccc(Cl)cc3)nc3c(C)cccn23)cc1 | 57 | 0 | 0 | 52 | 0 | 0
COC(=O)c1ccc(OC(=O)C2CC(=O)N(c3ccc(C)cc3C)C2)cc1 (stereo not drawn) | 0 | 0 | 0 | 0 | 0 | 0
Cc1nc2[nH]c(=O)c3c(n2n1)NC1=C(C(=O)CC(C)(C)C1)C3c1ccccc1 (stereo not drawn) | 67 | 0 | 0 | 0 | 0 | 0
O/N=C1\CC/C(=N\O)c2nn(-c3ccc(Cl)cc3Cl)nc21 | 0 | 0 | 0 | 0 | 0 | 0
CCOC(=O)CSc1nnc(CSc2nc3sc4c(c3c(=O)[nH]2)CCC4)n1-c1ccccc1 | 56.6 | 0 | 0 | 0 | 0 | 0
O=C(NCc1ccccn1)c1coc(=O)c(Br)c1 | 0 | 0 | 0 | 0 | 0 | 0
Cc1ccc(-n2ncc3c(=O)n(CC#N)cnc32)cc1 | 0 | 0 | 0 | 0 | 0 | 0
COc1ccc(OCCOC(=O)c2cccc(-n3cnnn3)c2)cc1 | 58.1 | 0 | 0 | 66.2 | 0 | 0
O=C(CSc1nnc(-c2ccc(Cl)cc2)n1Cc1ccco1)Nc1ccc2c(c1)OCCO2 | 0 | 0 | - | 0 | - | 0
CCOC(=O)C1=C(c2ccccc2)NC(SCC(N)=O)=C(C#N)C1c1cccnc1 (stereo not drawn) | 63 | 0 | 0 | 68 | 0 | 0
C=CCn1c(SCC(=O)Nc2cc(C)cc(C)c2)nnc1-c1cnccn1 | 0 | 0 | 0 | 0 | 0 | 0
CCNc1nc(N2CCCCC2)nc(-n2nnc(C(=O)OCC)c2C)n1 | 0 | 0 | 0 | 0 | 0 | 0
CC1CCN(CCCCOc2ccc([N+](=O)[O-])cc2)CC1 | 0 | 0 | 0 | 0 | 0 | 0
COc1ccc(CCNc2ncnc3c2oc2ccccc23)cc1OC | 0 | 0 | 0 | 57 | 0 | 0
Nc1cc(C(=O)O)ccc1Nc1ccc(F)c(F)c1 | 0 | 0 | 0 | 0 | 0 | 0
